Test results taken from PubChem BioAssay (EPA / NIEHS).
Inconclusive results are not listed. Calls of active or inactive are those of the source. The calls were made as follows, unless noted: active = hit-call score of the fitted dose curve at least 0.9, where 1 is the maximum; inactive = score below 0.9.

Legend:
[1] = target: Myc proto-oncogene protein (Homo sapiens) (UniProt P01106); assay: ATG_Myc_CIS: Attagene CIS-FACTORIAL HepG2 Assay for human Myelocytomatosis (Myc) Proto-Oncogene Transcription Factor (AID 2282990); details: HepG2, Attagene cis-reporter transcription factor activity; actives raise or lower the signal
Sequence of Myc proto-oncogene protein (Homo sapiens) (P01106 whole entry, looked up): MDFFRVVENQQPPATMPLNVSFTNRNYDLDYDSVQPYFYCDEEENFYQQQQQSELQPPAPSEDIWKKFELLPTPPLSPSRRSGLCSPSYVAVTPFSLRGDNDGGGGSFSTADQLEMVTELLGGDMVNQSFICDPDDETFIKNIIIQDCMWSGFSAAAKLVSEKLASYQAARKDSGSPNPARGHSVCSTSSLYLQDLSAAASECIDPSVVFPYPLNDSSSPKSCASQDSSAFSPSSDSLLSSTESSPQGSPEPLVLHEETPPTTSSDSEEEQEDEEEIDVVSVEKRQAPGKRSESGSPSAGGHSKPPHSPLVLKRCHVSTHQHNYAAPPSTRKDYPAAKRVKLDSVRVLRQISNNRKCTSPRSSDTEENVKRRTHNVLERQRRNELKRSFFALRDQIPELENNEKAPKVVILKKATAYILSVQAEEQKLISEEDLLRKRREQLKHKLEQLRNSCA
Method in brief: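 HepG2 cells transiently transfected with multiple cis-promoter-driven reporter transcription units, so endogenous TF activity is read. After 24 h compound exposure, reporter mRNA was quantified by RT-PCR, 6-FAM labelling, HpaI digestion and capillary electrophoresis; bidirectional fit versus DMSO.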

[2] = ATG_NRF2_ARE_CIS: Attagene CIS-FACTORIAL HepG2 Assay for human Nuclear Factor Erythroid 2 Related Factor 2 (NFR2) response to Antioxidant Response Elements (ARE) (AID 2282992); details: HepG2 Attagene ARE/NRF2 reporter, transcription factor activity; actives raise or lower the signal;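 as to AC50: reporter mRNA level measured by RT-PCR and capillary electrophoresis fluorescence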
Method in brief: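 Transient MRTU transfection of HepG2; 24 h compound exposure; TriZol RNA, RT with oligo(dT), PCR, 6-FAM primer extension, HpaI cut, CE. Bidirectional fit vs DMSO.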

[3] = ATG_Oct_MLP_CIS: Attagene CIS-FACTORIAL HepG2 Assay for human Octamer-Binding Transcription Factor (Oct) (AID 2282993); details: HepG2 Attagene cis-factorial Oct reporter, mRNA; actives raise or lower the signal
Method in brief: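 Readout is reporter transcript level from RT-PCR with fluorescent primer extension and capillary electrophoresis, fitted in both directions against DMSO. Transfected HepG2 reporter units report endogenous factor activity after 24 h dosing.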

[4] = target: Cellular tumor antigen p53 (Homo sapiens) (UniProt P04637); assay: ATG_p53_CIS: Attagene CIS-FACTORIAL HepG2 Assay for human p53 Transcription Factor (AID 2282994); details: HepG2 p53 cis-element reporter, Attagene mRNA; actives raise or lower the signal
Sequence of Cellular tumor antigen p53 (Homo sapiens) (P04637 whole entry, looked up): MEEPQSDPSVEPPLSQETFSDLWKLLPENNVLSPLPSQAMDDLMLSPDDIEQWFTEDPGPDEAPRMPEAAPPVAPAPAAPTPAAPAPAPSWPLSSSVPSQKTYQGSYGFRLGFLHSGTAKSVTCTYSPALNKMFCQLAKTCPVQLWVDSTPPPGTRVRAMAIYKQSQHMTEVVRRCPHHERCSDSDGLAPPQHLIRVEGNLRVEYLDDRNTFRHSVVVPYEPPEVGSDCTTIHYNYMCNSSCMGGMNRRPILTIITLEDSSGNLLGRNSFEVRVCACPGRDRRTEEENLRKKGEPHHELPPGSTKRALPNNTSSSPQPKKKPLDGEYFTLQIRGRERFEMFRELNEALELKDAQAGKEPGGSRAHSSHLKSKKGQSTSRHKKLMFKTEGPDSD
Method in brief: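 HepG2, transient MRTU transfection (cis promoter elements, endogenous TFs); 24 h dosing; RNA isolation, RT-PCR, 6-FAM primer extension, HpaI digest, CE fluorescence; bidirectional fit vs DMSO.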

[5] = target: human Peroxisome Proliferator-activated Receptor alpha (PPARa), PPARA (gene 5465) (UniProt Q07869); assay: ATG_PPARa_TRANS: Attagene TRANS-FACTORIAL HepG2 Assay for human Peroxisome Proliferator-activated Receptor alpha (PPARa) (AID 2283001; active = hit-call score of the fitted dose curve at least 0.9, where 1 is the maximum;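 as to AC50: potency for gain of reporter signal over DMSO so agonist or activator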)
Sequence of human Peroxisome Proliferator-activated Receptor alpha (PPARa), PPARA (gene 5465) (Q07869 whole entry, looked up, the tested form may be a part): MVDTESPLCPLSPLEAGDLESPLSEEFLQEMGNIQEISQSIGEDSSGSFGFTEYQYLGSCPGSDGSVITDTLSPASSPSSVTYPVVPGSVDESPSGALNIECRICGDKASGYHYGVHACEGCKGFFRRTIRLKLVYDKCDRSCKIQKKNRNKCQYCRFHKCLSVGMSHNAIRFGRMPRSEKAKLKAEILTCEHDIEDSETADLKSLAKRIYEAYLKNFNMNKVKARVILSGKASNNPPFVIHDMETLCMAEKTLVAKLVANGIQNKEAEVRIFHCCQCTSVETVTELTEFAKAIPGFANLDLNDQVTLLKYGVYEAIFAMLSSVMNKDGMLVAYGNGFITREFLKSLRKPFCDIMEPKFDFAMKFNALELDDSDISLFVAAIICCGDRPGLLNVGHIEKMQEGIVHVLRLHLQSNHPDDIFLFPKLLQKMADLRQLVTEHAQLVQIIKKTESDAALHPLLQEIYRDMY
Method in brief: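 HepG2 cells transiently transfected with multiplexed GAL4-UAS reporter units and chimeric NR-Gal4 constructs were dosed for 24 h. Reporter mRNA was measured by RT-PCR with fluorescent labelling and capillary electrophoresis; gain of signal fitted against DMSO.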

[6] = target: human Peroxisome Proliferator-activated Receptor delta (PPARd), PPARD (gene 5467) (UniProt Q03181); assay: ATG_PPARd_TRANS: Attagene TRANS-FACTORIAL HepG2 Assay for human Peroxisome Proliferator-activated Receptor delta (PPARd) (AID 2283002; active = hit-call score of the fitted dose curve at least 0.9, where 1 is the maximum)
Sequence of human Peroxisome Proliferator-activated Receptor delta (PPARd), PPARD (gene 5467) (Q03181 whole entry, looked up, the tested form may be a part): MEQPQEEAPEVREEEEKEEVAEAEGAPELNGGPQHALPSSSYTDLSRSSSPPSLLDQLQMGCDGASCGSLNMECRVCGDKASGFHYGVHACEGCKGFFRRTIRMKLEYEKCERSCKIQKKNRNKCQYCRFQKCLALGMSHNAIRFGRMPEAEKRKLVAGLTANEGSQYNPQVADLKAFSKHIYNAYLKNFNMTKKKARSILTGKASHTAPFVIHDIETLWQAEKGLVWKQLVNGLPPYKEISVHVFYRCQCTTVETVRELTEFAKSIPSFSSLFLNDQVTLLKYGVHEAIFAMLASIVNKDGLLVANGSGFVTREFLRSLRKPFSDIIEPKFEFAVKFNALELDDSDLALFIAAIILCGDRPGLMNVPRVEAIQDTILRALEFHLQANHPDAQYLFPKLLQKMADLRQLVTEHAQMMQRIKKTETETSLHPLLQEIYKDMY
Method in brief: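 HepG2 cells transiently transfected with multiplexed GAL4-UAS reporter units and exogenous chimeric NR-Gal4 proteins; 24 h compound exposure. Reporter mRNA measured by RT-PCR, 6-FAM labelling, HpaI digestion and capillary electrophoresis; gain of signal versus DMSO.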

[7] = target: Peroxisome proliferator-activated receptor gamma (Homo sapiens) (UniProt P37231); assay: ATG_PPARg_TRANS: Attagene TRANS-FACTORIAL HepG2 Assay for human Peroxisome Proliferator-activated Receptor-gamma (PPARg) (AID 2283007; active = hit-call score of the fitted dose curve at least 0.9, where 1 is the maximum)
Sequence of Peroxisome proliferator-activated receptor gamma (Homo sapiens) (P37231 whole entry, looked up, the tested form may be a part): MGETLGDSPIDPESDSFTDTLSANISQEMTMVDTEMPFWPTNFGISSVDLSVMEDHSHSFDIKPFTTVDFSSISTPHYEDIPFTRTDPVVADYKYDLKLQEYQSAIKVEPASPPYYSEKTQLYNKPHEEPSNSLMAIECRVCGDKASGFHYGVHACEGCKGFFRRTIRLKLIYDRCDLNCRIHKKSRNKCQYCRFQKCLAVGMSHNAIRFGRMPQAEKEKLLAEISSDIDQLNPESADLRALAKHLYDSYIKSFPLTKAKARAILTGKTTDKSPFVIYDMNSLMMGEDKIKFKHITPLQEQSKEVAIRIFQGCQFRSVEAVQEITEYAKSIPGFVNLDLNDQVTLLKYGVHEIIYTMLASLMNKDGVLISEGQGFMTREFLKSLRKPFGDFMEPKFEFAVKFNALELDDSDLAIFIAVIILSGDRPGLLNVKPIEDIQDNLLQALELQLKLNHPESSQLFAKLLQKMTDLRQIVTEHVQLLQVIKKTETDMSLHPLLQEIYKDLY
Method in brief: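 HepG2 cells transiently transfected with multiplexed GAL4-UAS reporter units and exogenous chimeric NR-Gal4 proteins; reporter mRNA quantified after 24 h compound exposure by RT-PCR, fluorescent labelling, HpaI digestion and capillary electrophoresis; gain-of-signal fitted versus DMSO baseline.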

[8] = target: Nuclear receptor subfamily 1 group I member 2 (Homo sapiens) (UniProt O75469); assay: ATG_PXR_TRANS: Attagene TRANS-FACTORIAL HepG2 Assay for human Pregnane X Receptor (PXR) (AID 2283008; active = hit-call score of the fitted dose curve at least 0.9, where 1 is the maximum)
Sequence of Nuclear receptor subfamily 1 group I member 2 (Homo sapiens) (O75469 whole entry, looked up, the tested form may be a part): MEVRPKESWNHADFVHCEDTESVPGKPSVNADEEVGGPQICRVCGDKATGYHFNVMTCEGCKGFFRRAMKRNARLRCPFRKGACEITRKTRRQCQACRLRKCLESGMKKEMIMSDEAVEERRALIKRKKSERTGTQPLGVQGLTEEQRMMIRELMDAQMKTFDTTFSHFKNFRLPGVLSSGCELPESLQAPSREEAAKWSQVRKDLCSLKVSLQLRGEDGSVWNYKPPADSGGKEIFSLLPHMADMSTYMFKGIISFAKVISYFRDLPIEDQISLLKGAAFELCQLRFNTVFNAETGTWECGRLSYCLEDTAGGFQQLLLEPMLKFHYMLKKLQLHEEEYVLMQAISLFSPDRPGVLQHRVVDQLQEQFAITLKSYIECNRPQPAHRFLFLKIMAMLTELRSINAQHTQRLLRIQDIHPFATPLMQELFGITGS
Method in brief: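 Read-out is fluorescence of labelled reporter cDNA fragments separated by capillary electrophoresis after RT-PCR and HpaI digestion. Source: HepG2 cells carrying PXR-GAL4/UAS reporter constructs, treated 24 h; activity fitted upward relative to DMSO.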

[9] = target: human RAR-related Orphan Receptor beta (RORb), RORB (gene 6096) (UniProt Q92753); assay: ATG_RORb_TRANS: Attagene TRANS-FACTORIAL HepG2 Assay for human RAR-related Orphan Receptor beta (RORb) (AID 2283010; active = hit-call score of the fitted dose curve at least 0.9, where 1 is the maximum)
Sequence of human RAR-related Orphan Receptor beta (RORb), RORB (gene 6096) (Q92753 whole entry, looked up, the tested form may be a part): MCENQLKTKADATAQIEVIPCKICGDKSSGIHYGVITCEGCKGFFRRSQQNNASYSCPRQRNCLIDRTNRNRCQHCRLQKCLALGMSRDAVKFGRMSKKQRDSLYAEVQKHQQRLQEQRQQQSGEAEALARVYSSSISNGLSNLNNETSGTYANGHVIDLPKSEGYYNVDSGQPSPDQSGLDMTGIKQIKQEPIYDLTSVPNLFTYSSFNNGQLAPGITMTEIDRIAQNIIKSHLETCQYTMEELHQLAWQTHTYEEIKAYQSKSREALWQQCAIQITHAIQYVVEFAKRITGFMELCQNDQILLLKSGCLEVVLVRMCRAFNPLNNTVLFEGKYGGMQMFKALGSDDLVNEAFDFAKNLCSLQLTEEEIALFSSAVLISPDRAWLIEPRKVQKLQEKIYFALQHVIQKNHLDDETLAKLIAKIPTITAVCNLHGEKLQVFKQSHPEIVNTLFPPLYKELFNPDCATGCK
Method in brief: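 In this TRANS-format test, human HepG2 cells express chimeric NR-Gal4 fusion proteins driving GAL4-UAS reporters. After 24 h dosing, reporter transcripts are measured by fluorescent RT-PCR/capillary electrophoresis, with DMSO as negative control.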

[10] = ATG_NF_kB_CIS: Attagene CIS-FACTORIAL HepG2 Assay for human Nuclear Factor Kappa B (NF-kB) (AID 2282991); details: HepG2 Attagene cis-factorial NF-kB reporter mRNA; actives raise or lower the signal
Method in brief: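 HepG2 cells transiently transfected with multiplexed cis-element reporter units measuring endogenous transcription factor activity; reporter mRNA read 24 h after dosing by RT-PCR, fluorescent labelling, HpaI digestion and capillary electrophoresis. Bidirectional fit against DMSO baseline.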

[11] = target: human Retinoic Acid Receptor beta (RARb), RARB (gene 5915) (UniProt P10826); assay: ATG_RARb_TRANS: Attagene TRANS-FACTORIAL HepG2 Assay for human Retinoic Acid Receptor beta (AID 2283004; active = hit-call score of the fitted dose curve at least 0.9, where 1 is the maximum)
Sequence of human Retinoic Acid Receptor beta (RARb), RARB (gene 5915) (P10826 whole entry, looked up, the tested form may be a part): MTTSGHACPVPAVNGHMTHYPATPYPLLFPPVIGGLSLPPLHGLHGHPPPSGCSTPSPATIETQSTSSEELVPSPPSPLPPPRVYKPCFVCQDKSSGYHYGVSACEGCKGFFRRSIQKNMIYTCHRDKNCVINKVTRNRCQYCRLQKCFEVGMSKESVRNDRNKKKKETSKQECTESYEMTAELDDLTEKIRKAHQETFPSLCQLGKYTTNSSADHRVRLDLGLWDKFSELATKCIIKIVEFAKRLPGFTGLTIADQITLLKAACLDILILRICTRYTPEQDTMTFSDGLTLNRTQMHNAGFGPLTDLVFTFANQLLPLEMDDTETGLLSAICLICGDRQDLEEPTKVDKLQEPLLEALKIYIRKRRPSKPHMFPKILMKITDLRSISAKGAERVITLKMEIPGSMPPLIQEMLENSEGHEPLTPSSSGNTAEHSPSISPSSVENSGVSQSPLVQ
Method in brief: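 Induction of reporter mRNA from a chimeric RARb-Gal4 construct was measured by RT-PCR, FAM labelling, HpaI digestion and capillary electrophoresis. Measurements followed 24 h compound treatment of transiently transfected human HepG2 liver cells, with DMSO as baseline.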

[12] = target: Retinoic acid receptor alpha (Homo sapiens) (UniProt P10276); assay: ATG_RARa_TRANS: Attagene TRANS-FACTORIAL HepG2 Assay for human Retinoic Acid Receptor alpha (RARa) (AID 2283005; active = hit-call score of the fitted dose curve at least 0.9, where 1 is the maximum)
Sequence of Retinoic acid receptor alpha (Homo sapiens) (P10276 whole entry, looked up, the tested form may be a part): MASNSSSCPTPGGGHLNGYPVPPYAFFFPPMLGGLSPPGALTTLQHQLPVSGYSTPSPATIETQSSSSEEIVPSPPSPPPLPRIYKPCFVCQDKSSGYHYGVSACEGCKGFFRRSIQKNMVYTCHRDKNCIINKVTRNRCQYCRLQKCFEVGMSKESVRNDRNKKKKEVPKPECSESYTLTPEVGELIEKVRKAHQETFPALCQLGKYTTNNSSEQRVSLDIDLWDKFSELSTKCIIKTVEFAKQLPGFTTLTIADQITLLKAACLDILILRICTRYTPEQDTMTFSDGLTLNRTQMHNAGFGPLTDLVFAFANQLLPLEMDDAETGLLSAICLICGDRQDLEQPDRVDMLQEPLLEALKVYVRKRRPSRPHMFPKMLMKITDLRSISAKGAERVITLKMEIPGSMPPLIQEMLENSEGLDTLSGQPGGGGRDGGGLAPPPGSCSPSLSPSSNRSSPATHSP
Method in brief: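 HepG2 cells transiently transfected with multiple reporter units expressing chimeric RARα-GAL4 fusion, with GAL4-UAS-driven reporters. After 24 h compound exposure, reporter mRNA induction quantified by RT-PCR and capillary electrophoresis with fluorescent labeling; gain-of-signal fitted relative to DMSO control.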

[13] = target: human Retinoic Acid Receptor gamma (RARg), RARG (gene 5916) (UniProt P13631); assay: ATG_RARg_TRANS: Attagene TRANS-FACTORIAL HepG2 Assay for human Retinoic Acid Receptor gamma (RARg) (AID 2283009; active = hit-call score of the fitted dose curve at least 0.9, where 1 is the maximum)
Sequence of human Retinoic Acid Receptor gamma (RARg), RARG (gene 5916) (P13631 whole entry, looked up, the tested form may be a part): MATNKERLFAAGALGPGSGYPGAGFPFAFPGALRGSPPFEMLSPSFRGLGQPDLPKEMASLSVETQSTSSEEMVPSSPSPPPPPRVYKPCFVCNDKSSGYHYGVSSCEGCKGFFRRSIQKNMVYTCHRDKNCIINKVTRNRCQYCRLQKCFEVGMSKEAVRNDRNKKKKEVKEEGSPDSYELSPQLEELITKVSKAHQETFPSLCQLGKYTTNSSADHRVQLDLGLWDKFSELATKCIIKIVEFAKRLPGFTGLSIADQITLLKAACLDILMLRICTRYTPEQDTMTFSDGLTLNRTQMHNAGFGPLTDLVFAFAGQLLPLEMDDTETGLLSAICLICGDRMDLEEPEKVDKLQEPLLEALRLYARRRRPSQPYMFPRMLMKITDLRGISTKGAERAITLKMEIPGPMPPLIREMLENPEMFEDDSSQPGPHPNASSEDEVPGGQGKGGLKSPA
Method in brief: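 HepG2, RARg-GAL4 TRANS system, 24 h exposure; reporter mRNA by RT-PCR + CE fluorescence; increase over DMSO.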

Measured: AC50

CCCCCCCCCCC(CO)CCCCCCCC (centres undefined)
not listed: [10] | [11] | [12] | [13]
inactive: all other assays above

Nc1cccc(S(=O)(=O)c2cccc(N)c2)c1
inactive: [1] | [2] | [3] | [4] | [6] | [7] | [9]

CC1CCC2CC1C2(C)C (centres undefined)
inactive: [1] | [10] | [2] | [4] | [5] | [8]

O=C(O)c1ccc(C(=O)O)cc1
inactive: [1] | [10] | [2] | [3] | [4] | [8]

NCCOCCO
inactive: [1] | [2] | [4] | [8] | [9]

COc1ccc(NC(=O)CC(C)=O)cc1
inactive: [1] | [2] | [3] | [4] | [8]

CC(=O)c1c(C)cc(C(C)(C)C)cc1C
not listed: [5] | [7] | [9]
inactive: all other assays above

CCCCCCOC(=O)CC
not listed: [3] | [11] | [12] | [13]
inactive: all other assays above

O=C(O)COCCN1CCN(C(c2ccccc2)c2ccc(Cl)cc2)CC1 (centres undefined)
inactive: [1] | [3] | [4] | [5] | [6] | [8]

C=O
not listed: [4] | [5] | [6] | [7] | [9]
inactive: all other assays above

CCCCCOC(=O)CCC
not listed: [12]
inactive: all other assays above

CCCCNC(=O)NS(=O)(=O)c1ccc(C)cc1
not listed: [10] | [11] | [12] | [13]
inactive: all other assays above

CCC/C=C/C=O
inactive: [1] | [3] | [5] | [6]
active: [2] 30.5 µM | [7] 27.7 µM

CCCCCC=CCC(=O)OC
active: [7] 75.4 µM
not listed: [6] | [11] | [12] | [13]
inactive: all other assays above

Nc1ccc(F)c([N+](=O)[O-])c1
inactive: [10] | [2] | [4] | [6] | [7]

CC(C=O)Cc1ccc(C(C)C)cc1 (centres undefined)
active: [5] 49.1 µM
not listed: [9] | [11] | [12] | [13]
inactive: all other assays above

COC(C(=O)O)c1ccccc1 (centres undefined)
inactive: [1] | [10] | [2] | [4] | [6] | [7] | [8]

CC(C)[C@H]1CC[C@@H](C)CC1=O
inactive: [1] | [2] | [3] | [4] | [5] | [8] | [9]

CC(CN1c2ccccc2Sc2ccccc21)N(C)C (centres undefined)
active: [3] 38.8 µM | [4] 30.5 µM | [7] 47.8 µM | [8] 6.83 µM
inactive: [1] | [10] | [2] | [5] | [13]
